Data as given in the supplement of paper PMC3334620.
In all, about 33,000 sequences were measured (“E-score (-0.5 to 0.5)”: median about -0.011, highest 2% from about 0.28 on). The entries come from a sample that favours the highest values as a whole.

biological target: T1, Gcr1 (UniProt P07261); test: PBM E-score (8-mer binding enrichment) (E-score (-0.5 to 0.5)); higher = stronger / more preferred TF binding; conditions: protein concentration: 100 nM; construct: GST-full length
T1 sequence: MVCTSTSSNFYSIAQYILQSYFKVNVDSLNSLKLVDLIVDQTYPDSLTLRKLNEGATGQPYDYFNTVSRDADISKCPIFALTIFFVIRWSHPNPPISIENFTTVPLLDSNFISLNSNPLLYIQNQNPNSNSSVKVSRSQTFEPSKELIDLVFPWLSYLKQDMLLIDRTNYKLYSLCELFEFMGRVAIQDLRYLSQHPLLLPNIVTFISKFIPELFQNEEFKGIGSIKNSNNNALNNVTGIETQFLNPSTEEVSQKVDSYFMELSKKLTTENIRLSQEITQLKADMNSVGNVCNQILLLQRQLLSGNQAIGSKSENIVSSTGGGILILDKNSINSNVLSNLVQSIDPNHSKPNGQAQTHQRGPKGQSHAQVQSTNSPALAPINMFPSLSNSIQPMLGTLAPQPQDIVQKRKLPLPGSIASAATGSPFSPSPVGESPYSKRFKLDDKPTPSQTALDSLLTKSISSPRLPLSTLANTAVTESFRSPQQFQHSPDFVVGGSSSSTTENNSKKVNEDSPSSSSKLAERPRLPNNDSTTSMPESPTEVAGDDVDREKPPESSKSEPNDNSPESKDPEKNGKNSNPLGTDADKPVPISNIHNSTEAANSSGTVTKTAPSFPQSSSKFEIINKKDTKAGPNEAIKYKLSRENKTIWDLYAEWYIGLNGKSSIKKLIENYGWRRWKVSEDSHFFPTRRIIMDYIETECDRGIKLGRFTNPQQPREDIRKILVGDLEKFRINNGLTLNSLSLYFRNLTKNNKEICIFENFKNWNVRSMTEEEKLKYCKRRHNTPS
Protocol: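 Universal 'all 10-mer' protein binding microarrays (Agilent AMADID 015681) probed with GST-tagged S. cerevisiae TFs (full-length or DBD) made by in vitro transcription/translation (PURExpress), about 100-200 nM. Bound TF was detected with fluorescent anti-GST. Each ungapped 8-mer (which stands for itself and its reverse complement) is scored by the PBM enrichment score (E-score), a modified Wilcoxon-Mann-Whitney statistic from -0.5 to +0.5, computed with the Universal PBM Analysis Suite. Scale: above 0.35 generally sequence-specific binding.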

| Sequence | PBM E-score |
| --- | --- |
| GGGCGCGA | 0.187 |
| AAGTTCAA | 0.0288 |
| AGAAGCAG | 0.174 |
| ACCGCGGC | 0.143 |
| AGATGACG | -0.0775 |
| CAAACTGA | 0.105 |
| CGATAGAG | -0.0218 |
| AATACAAG | 0.293 |
| CGGGATAC | 0.304 |
| AGCAGCCG | 0.285 |
| AGGAATCG | 0.294 |
| AGGCACCC | 0.284 |
| CGGGACCG | -0.00477 |
| CAAGCCGA | -0.038 |
| CTGATGCC | -0.0173 |
| GGACACTA | 0.0929 |
| CCCACTAA | 0.241 |
| CACGAAGA | -0.098 |
| AGGGGAAA | 0.0362 |
| AGAACCAC | 0.035 |
| AGTAGCAT | -0.0355 |
| AGCCCCTA | -0.0303 |

| Sequence | PBM E-score |
| --- | --- |
| TCCACAAA | 0.288 |
| CGCCGCGC | 0.137 |
| TAAGTGGA | 0.287 |
| CTGGTCGA | -0.3 |
| GGGATAAC | 0.0951 |
| CCGGTATA | 0.191 |
| AAAAATTC | 0.0187 |
| ACGCAGCC | 0.304 |
| CAATAGCG | 0.025 |
| TAAGATCA | 0.157 |
| CCATTCCC | -0.0773 |
| AGAGCAGC | 0.0483 |
| ACGGTAAG | -0.0708 |
| GACGGACA | -0.264 |
| ACCTATAA | 0.0515 |
| CGGAAGGC | 0.00052 |
| CAGCATCC | 0.447 |
| AATTCCTA | 0.0723 |
| CTAGCTTC | 0.316 |
| GATACTGC | -0.205 |
| ATTCCAGC | 0.299 |
| TCCACTAA | 0.418 |

| Sequence | PBM E-score |
| --- | --- |
| CGATCCCC | 0.111 |
| AGGCCTAA | -0.0235 |
| CGAGTGCC | -0.132 |
| CATAGACG | 0.0886 |
| CCGGATTC | 0.313 |
| ATAGTAGG | 0.051 |
| CGTGCTGA | -0.14 |
| GCAGAGAA | -0.0151 |
| AGCACCAG | 0.156 |
| AAGCATCG | 0.0291 |
| TGAACCCA | 0.0317 |
| GAAGGGAC | -0.279 |
| ATAGGTCG | 0.0752 |
| GCAGAGTA | -0.0213 |
| GGGACCCC | 0.00587 |
| CGGGATCC | 0.371 |
| CAAGCTAC | 0.108 |
| AGGGATCG | -0.151 |
| CCACTAAA | 0.314 |
| GATGCTAA | 0.372 |
| CGGATGTC | 0.0736 |
| CAGACGCA | 0.175 |

| Sequence | PBM E-score |
| --- | --- |
| ATCCAAAG | 0.189 |
| ATAATGGA | 0.196 |
| GCCAAGAA | 0.124 |
| AGTGGCTA | -0.0284 |
| TACAAGAA | 0.379 |
| CGGGCACC | 0.376 |
| ACAAGCCA | -0.275 |
| CCCGAACA | -0.00034 |
| CTTCCACA | 0.349 |
| CTCCAAGA | 0.0262 |
| ATCGTGGC | -0.103 |
| AGGAATCA | 0.144 |
| AGTAACCG | 0.184 |
| AACTGGCA | 0.0707 |
| CGTCGGTA | -0.15 |
| AAGAAGCG | 0.0955 |
| TCAGCTAA | -0.225 |
| ACCGCCTC | -0.14 |
| AGCGCCTA | 0.164 |
| TGGCACAA | -0.0481 |
| CACTTGAG | 0.00447 |
| CTGTGGGC | 0.0855 |
